Screening results from PubChem BioAssay.
This excerpt belongs to a sample that is enriched for hits.
KDM5B inhibitor: Primary screen for KDM5B Histone Demethylases FDH-coupled qHTS. KDM5B demethylase, FDH-coupled NADH fluorescence (FDH is formaldehyde dehydrogenase). Potency, µM (doses to about 57.7 µM), most hits filed as inhibitors. Lysine-specific demethylase 5B (Homo sapiens), Q9UGL1. 2.6% of 220,000 active; active = well fitted inhibition curve with a large enough effect; note: 0% is about no effect; nearly all actives have a fitted effect of over 70% in size
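Coupled FDH/NAD⁺ fluorescence readout. KDM5BΔAP 200 nM final; compound titration, 10 min RT preincubation; substrate mix 12.5 µM H3K4me3, 25 µM 2-OG, 50 µM Fe(II), 100 µM ascorbate, 0.25 mM NAD⁺, 0.25 U/mL FDH; ΔRFU over 30 min.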
The depositor's hits bear a star; i = inactive; ! = a repeat was not active. Potency is the fitted concentration of half-maximal effect.

SMILES	KDM5B inhibitor
O=C(COc1ccc(C(=O)c2ccc(F)cc2)cc1)NC(=O)NCc1ccccc1	i
CC1=C[C@@H](CN2CCN(c3cnccn3)CC2)[C@H](C(C)C)C[C@H]1Cc1nnc(-c2cccnc2)o1	32µM*
COCC(=O)N1CCC(Oc2ccc(C(=O)NCCN3CCNC3=O)cc2)CC1	i
COc1ccccc1/C=C/CN1CCn2nc(CO)cc2C1	28µM*
Cc1scc(C(=O)NCc2ccccn2)c1C	i
Cc1ccc(-c2noc(C3CCCN3Cc3ccccc3)n2)nn1 (stereo not drawn)	i
COc1ccc(/C=N/OCC(=O)OCC(=O)c2ccc(Cl)cc2)cc1	i
CCCN(CCN(C)C)C(=O)Nc1sc(C(=O)OCC)c(C)c1C(=O)OCC	i
Fc1cccc(OCc2nnc(-c3ccc(Br)cc3)o2)c1	i
Cc1ccc(NC(=O)CSc2nc(-c3ccco3)ccc2C#N)cc1Cl	i
COCCNC(=O)C1Cn2cccc2C(=O)N1Cc1ccccc1 (stereo not drawn)	i
CCn1nc(C)c(-c2cc(C(=O)NCC3Cn4cccc4C(=O)N3C)no2)c1C (stereo not drawn)	i
O=C1CCc2cc(C(=O)OC3CCOC3=O)ccc2N1 (stereo not drawn)	i
CC(C)c1cc(C(=O)NC(C2CC2)C2CC2)c2cnn(C(C)C)c2n1	i
O=C(NC1CCCc2c1[nH]c1ccccc21)c1n[nH]c2c1CCCC2 (stereo not drawn)	14µM*
Cc1ccsc1/C=C(/C#N)C(=O)c1ccccc1	i
O=C(O)COc1ccc(NC(=O)c2ccc3c(c2)C(=O)N(Cc2ccccc2)C3=O)cc1	i
CCCc1cc(C(=O)N2CCC3(CC2)CN(C(C)CCC)C(=O)O3)n[nH]1 (stereo not drawn)	28µM*
CC1=C[C@@H](CN(C)CCO)[C@H](C(C)C)C[C@H]1Cc1nnc(-c2ccccc2F)o1	i
Cc1ccc2oc(C(=O)NCCc3nc(-c4ccccc4)no3)cc(=O)c2c1	i
c1ccc(CCN2CCNc3cc(Nc4ccc(N5CCOCC5)cc4)ncc3C2)cc1	i
Cc1ncc(C(=O)NCc2ccc3[nH]c(-c4ccccc4F)c(C)c3c2)c(C)n1	20µM*
COc1ccc(CNC(=O)COc2ccc3c(=O)c(Oc4ccc(F)cc4)coc3c2)cc1	i
COc1ccc(S(=O)(=O)N2CCN(C(=O)NC3CC3)CC2)cc1	i
COCCn1ccc2c(C3=CCOCC3)nc(-c3ccc4cn[nH]c4c3)cc21	40µM*
SMILES	KDM5B inhibitor
CCCC(=O)Nc1nnc(Cc2c[nH]c3ccccc23)s1	i
O=C1CCN(Cc2ccc(C(F)(F)F)cc2)CCCCCCN1	i
Cc1nc(-c2ccc(S(=O)(=O)Nc3ccc(C)c(Cl)c3)cc2)co1	i
Cc1ccc(-n2c(C)c(C)c3c2ncn2nc(-c4ccncc4)nc32)cc1	i
Cc1ccc(CNC(=O)NCC(=O)N2CCN(S(=O)(=O)c3ccc(Cl)c(Cl)c3)CC2)cc1	i
COc1cc(-c2nc(-c3c(C)noc3C)cc3cc(C)oc23)ccn1	35µM*
CCN(CC)Cc1ccc(CNS(=O)(=O)c2cccs2)cc1	i
O=C(NCCc1noc(C2CC2)n1)C1(c2ccccc2)CC1	i
O=C(CN1CCN(c2ccc(F)cc2)CC1)N1N=C(c2cc3ccccc3o2)CC1c1ccco1 (stereo not drawn)	i
Cc1nc(N2CCN(C(=O)Cc3ccc(Cl)cc3)CC2)cc(C(F)(F)F)n1	i
COc1ccc2c(c1)OCC(CNC(=O)c1cnn3ccccc13)C2 (stereo not drawn)	25µM*
CC(C)CNc1ccc2c(n1)C(C)(C(=O)NC1CC1)CN(Cc1ccccc1)C2 (stereo not drawn)	i
CCc1ccc(OC(=O)c2ccccc2C)c(Br)c1	i
C(#CCn1c2ccccc2c2ccccc21)CN1CCOCC1	i
COc1ccc(CCC(C)NC(=O)C2(C#N)CCCC2)cc1 (stereo not drawn)	i
Cc1ccc2oc(C(=O)N(Cc3ccc(Cl)cc3)C3CCS(=O)(=O)C3)cc(=O)c2c1 (stereo not drawn)	i
O=C(NCCc1cnc[nH]1)c1nc(-c2ccccc2)cc2[nH]ccc12	i
c1cncc(-c2ccnc(NCC(c3cccnc3)N3CCCCC3)n2)c1 (stereo not drawn)	32µM*
Cc1ccc([S+](=O)([O-])c2nnn3c2nc(NCc2ccncc2)c2ccccc23)cc1C	89µM*
C[S+](=O)([O-])c1ccc(-c2cc(-c3cccnc3)c3cncn3c2)cc1	40µM*
CSC1=N/C(=C\c2ccc(I)o2)C(=O)S1	i
O=C(C1CCCC1)N1CCC(Oc2cnc3c(ccn3-c3cncnc3)c2)CC1	i
O=C1CN(c2ccccc2)C(=O)N1Cc1ncc(-c2ccccc2)o1	i
Cc1ncc(C(=O)N2CCC3(CC(=O)NC3=O)C2)c(-c2ccccc2)n1 (stereo not drawn)	i
COCC1CCN(C(=O)C2CCCN(C(=O)c3ccccc3)CCC(=O)NCC2)CC1 (stereo not drawn)	i
SMILES	KDM5B inhibitor
CCC(C)NC(=O)N(C)C1CCN(c2ccc(Cl)cc2)CC1 (stereo not drawn)	i
NC1CCc2nn(CC(=O)N3CCCN(c4ncccn4)CC3)c(=O)n2CC1 (stereo not drawn)	28µM*
O=C1Nc2ccccc2CC12CCN2Cc1ccc(C(F)(F)F)cc1 (stereo not drawn)	i
O=C(O)c1cc(I)ccc1Br	i
Cc1ccc(CC(=O)NCc2nnc3cc(-c4nc(C5CC5)no4)ccn23)cc1	28µM*
CCc1ccc2c(c1)-c1ccccc1S(=O)(=O)N2CC(=O)N1CCOCC1	i
Fc1ccc(-c2[nH]ncc2CNCc2cccc(Cn3cccn3)c2)cc1	i
Cc1ccccc1CC(=O)NCc1nnc2cc(-c3nc(C4CC4)no3)ccn12	28µM*
COCCNC(=O)c1ccc(CC2CCN(C(=O)CN3CCCCCC3)CC2)cc1	i
Cc1cccc(CNC(=O)c2c(C)noc2-c2ccccc2Cl)c1	i
COc1ccc(NC(=O)c2cc(Br)c(O)c(OC)c2)cc1	i
Cn1ccn2ncc(C(=O)N3CCC(N4CCCC(C(=O)N5CCCC5)C4)CC3)c12 (stereo not drawn)	i
Cc1ccc(S(=O)(=O)N(CC(=O)NCCO)Cc2c(F)cccc2Cl)cc1	i
Cc1ccccc1-n1cc(CN(C)Cc2nc(-c3ccc(C(F)(F)F)cc3)no2)cn1	i
CCc1ccccc1-n1nc(-c2c(C)nc3scc(CC(=O)N4CCCC4)n3c2=O)cc1C	32µM*
CCOC(=O)c1sc(NC(=O)Nc2cccc(Cl)c2)nc1C	i
O=C(Nc1ccc(Oc2ccccc2)cc1)N[C@H]1CO[C@H]2[C@@H]1OC[C@@H]2n1nnnc1Oc1ccccc1	i
Cc1ccc(NC(=O)C(=O)NCCN2CCN(C(=O)c3ccc(Br)cc3)CC2)cc1	i
O=C1c2cnc(-c3cc4ccccc4o3)nc2OCCN1CC1CC1	i
O=C(c1cc(Br)cn2ccnc12)N1CCOCC1	28µM*!
Cc1nc(CC(=O)NCc2ccc3[nH]c(-c4ccc(F)cc4)c(C)c3c2)cs1	32µM*
O=C(Nc1ccccc1)N1CCC(Oc2ccccc2-c2nc(-c3cnccn3)no2)C1 (stereo not drawn)	i
COc1ccc(CN2CC3ON=C(C(=O)O)C3C2)cc1 (stereo not drawn)	i
